Hits are enriched below; roughly 4% of the tested compounds scored in any of these assays.
UGM FP inh – blocks M. tuberculosis UGM enzyme; P9WIQ1; purified UGM, fluorescence polarization probe displacement; inhibition, % at 10 µM; 320,000 tested, 0.06% active; in the data active means inhibition above about 10%, passing the limit was not always enough
Target sequence (P9WIQ1 whole entry, looked up): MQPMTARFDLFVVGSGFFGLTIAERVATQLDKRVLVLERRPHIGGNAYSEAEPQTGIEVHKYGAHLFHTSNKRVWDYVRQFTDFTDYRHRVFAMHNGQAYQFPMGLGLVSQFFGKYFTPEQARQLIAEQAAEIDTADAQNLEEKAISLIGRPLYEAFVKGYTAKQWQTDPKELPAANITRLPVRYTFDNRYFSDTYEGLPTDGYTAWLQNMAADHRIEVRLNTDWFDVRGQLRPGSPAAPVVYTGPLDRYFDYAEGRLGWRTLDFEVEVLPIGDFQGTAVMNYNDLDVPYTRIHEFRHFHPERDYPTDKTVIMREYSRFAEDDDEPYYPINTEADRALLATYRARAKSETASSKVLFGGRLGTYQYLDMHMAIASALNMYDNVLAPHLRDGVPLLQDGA
RecA splice inh – inhibitors of M. tuberculosis RecA intein splicing. P9WHJ3. AID 2221. cell-free RecA intein splicing, fluorescence. 290,000 tested, 0.75% active. inhibition, % (test concentration not listed); in the data active means inhibition above about 30%
GDH-TPI counter – counter-screen for M. tuberculosis FBA inhibitors: GDH-TPI coupled enzymes; inhibition, % at 4.8 µM; GDH-TPI coupled enzyme counterscreen, NADH absorbance; 360,000 tested, 1.2% active; in the data active means inhibition above about 30%
Mtb FBA inh – Mtb fructose-bisphosphate aldolase inhibition | 360,000 tested, 2.3% active | AID 588726 | purified M. tuberculosis FBA, fluorescence read-out | inhibition, % at 1 µM; in the data active means inhibition above about 27%
Rv3671c protease – inhibitors of M. tuberculosis serine protease Rv3671c. P9WHR9. inhibition, % at 5.96 µM. 320,000 tested, 0.048% active. AID 2606; in the data active means inhibition above about 38%;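 further: extracellular domain of Rv3671c used as enzyme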
Mtb bLac sens – beta-lactam sensitization of Mtb H37Rv; AID 434955; inhibition, % at 25 µM; M. tuberculosis H37Rv growth with meropenem, percent inhibition; 330,000 tested, 0.27% active; call rule not given here;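 further: growth measured after seven days incubation then overnight dye step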
Large screens that a line does not name were inactive.

COc1ccc2cc3[n+](cc2c1OC)CCc1cc2c(cc1-3)OCO2	GDH-TPI counter 35
N#C/C(=C\C=C\c1ccccc1)C(=O)NCc1ccco1	GDH-TPI counter 63
O=[N+]([O-])c1cnccc1Nc1cccc(F)c1	none
CC(C)CCn1c(SCC#N)nc2c(sc3ccccc32)c1=O	none
CCOC(=O)c1ccc(N2C(=O)CC(N3CCC(O)(c4ccc(Cl)cc4)CC3)C2=O)cc1 (stereo unspecified)	GDH-TPI counter 39
CCOc1ccc(C(=O)COC(=O)c2nn(CC)c(=O)c3ccccc23)cc1	none (no result: RecA splice inh)
CC1(C(=O)NS(=O)(=O)c2ccc3ccccc3c2)CCN1C(=O)CC1CCCCC1 (stereo unspecified)	none (no result: UGM FP inh, RecA splice inh, Rv3671c protease, Mtb bLac sens)
COCCn1c(=NC(=O)c2cc3ccccc3oc2=O)sc2cc(S(N)(=O)=O)ccc21	GDH-TPI counter 49
Cc1[nH]n(C(C)(C)C)c(=O)c1Sc1ccccc1	RecA splice inh 50
CS(=O)(=O)Nc1ccc(-c2cnc3cccnn23)cc1	none (no result: UGM FP inh, RecA splice inh, Rv3671c protease, Mtb bLac sens)
Cc1ccc(CNc2ccccc2C(=O)O)s1	none
Cc1cccc2cc(C#N)c(NCc3ccccc3)nc12	Mtb FBA inh 29.7
O=C(NCCO)c1ccc(-c2cnc3cccnn23)cc1	Mtb FBA inh active (no result: UGM FP inh, RecA splice inh, Rv3671c protease, Mtb bLac sens)
O=C1C(Nc2ccccc2)=C(N2CCCCC2)C(=O)c2ccccc21	RecA splice inh 46
Cc1ccc(NS(=O)(=O)c2cc3[nH]c(=O)c(=O)[nH]c3cc2C)c(C)c1	Mtb bLac sens inconclusive
O=C(N=Nc1c(O)[nH]c2ccc(F)cc12)c1ccc(NS(=O)(=O)c2cccs2)cc1	none (no result: RecA splice inh)
O=c1[nH]c(=S)n(Cc2ccco2)c(O)c1C=NCc1cccs1	GDH-TPI counter 34
COC(=O)c1ccc(CNC(=O)COC(=O)/C=C/c2ccc(O)c(OC)c2)cc1	none (no result: RecA splice inh)
CCCc1cc(=O)oc2cc(OCC(=O)Nc3ccc(S(N)(=O)=O)cc3)ccc12	none
O=S(=O)(Nc1ccc(-c2nc3cccnc3s2)cc1)c1ccccc1F	GDH-TPI counter 62.5, Mtb FBA inh active
CC(=O)Nc1nc2nc(-c3ccccc3)cc(-c3ccccc3)n2n1	Mtb FBA inh 60
O=C(N/N=C/c1cc2cc3c(cc2nc1Cl)OCO3)c1ccncc1	GDH-TPI counter 68.7
O=C(O)c1cc2c([nH]c1=O)CCCC2	none
COc1ccc(NCC(=O)N/N=C/C=C\c2ccccc2)cc1	GDH-TPI counter 31.3, Mtb bLac sens inconclusive
COCCNC(=S)N(CCCO)Cc1cc2cc3c(cc2[nH]c1=O)OCCO3	none
CN(/N=C/c1cccs1)c1cc(=O)n(C)c(=O)[nH]1	GDH-TPI counter 47.8
N#Cc1nc(-c2ccc([N+](=O)[O-])cc2)oc1N1CCCCC1	none
COC(=O)COc1c(/C=C\c2nc(O)c([N+](=O)[O-])c(=O)[nH]2)cccc1OC	GDH-TPI counter 32
CCCC(=O)c1cc2ccccc2oc1=O	none
CC(C)(C)c1ccc(CC(=O)N2CCC2(C)C(=O)NS(=O)(=O)c2ccccc2)cc1 (stereo unspecified)	none (no result: UGM FP inh, RecA splice inh, Rv3671c protease, Mtb bLac sens)
CCN1C(=O)[C@H]2[C@@H](c3ccc(-c4cc(C(C)=O)cs4)cc3)N3CCC[C@@]3(C(=O)OC)[C@H]2C1=O	GDH-TPI counter 39.7 (no result: RecA splice inh)
CCN1c2ccccc2-c2nc3ccccc3n2C1c1ccco1 (stereo unspecified)	Mtb FBA inh active
Cc1ncc([N+](=O)[O-])n1CC(C)O (stereo unspecified)	none (no result: UGM FP inh)
C[n+]1ccccc1/C=C/c1ccc([N+](=O)[O-])cc1	GDH-TPI counter 34.6, Mtb bLac sens inconclusive
CN(C(=O)NC(=O)C1=C(N2CCOCC2)/C(=C/c2ccccc2)CC1)S(C)(=O)=O	Mtb FBA inh 114
NC(=S)N/N=C/c1ncc(C(F)(F)F)cc1Cl	GDH-TPI counter 46
COc1cc(/C=C(/C(=O)c2cccs2)c2nc3ccccc3[nH]2)cc(OC)c1O	GDH-TPI counter 43.4
CN(C)Cc1cc(C(C)(C)c2ccccc2)ccc1O	none (no result: UGM FP inh, RecA splice inh, Rv3671c protease, Mtb bLac sens)
Cc1[nH]c2ccc(C(=O)N3CCN(c4ccccn4)CC3)cc2c1C	none
COCCCn1c(C(=O)NC2CCCCC2C)cc2c(=O)n3cccc(C)c3nc21 (stereo unspecified)	none
COc1ccc(CCNC(=O)Nc2ccc3c(c2)c(=O)n(C)n3Cc2ccc(F)cc2)cc1OC	Mtb FBA inh 117.9 (no result: UGM FP inh, RecA splice inh, Rv3671c protease, Mtb bLac sens)
COc1ccc(/C=C2/SC(=O)N(CCC(=O)Nc3ccc(S(=O)(=O)Nc4nccs4)cc3)C2=O)cc1	GDH-TPI counter 34
CCN(C(=O)CCN1C(=O)S/C(=C\c2ccccc2)C1=O)C1CCS(=O)(=O)C1 (stereo unspecified)	GDH-TPI counter 42.9
CCOC(=O)c1c(NC(=O)CCl)sc(CN(C)C)c1-c1ccccc1	RecA splice inh 50
CN(CCO)S(=O)(=O)c1ccc2c(c1)C(=NN)c1cc(S(=O)(=O)N(C)CCO)ccc1-2	none
CN=CC1=C(O)c2ccccc2C1=O	GDH-TPI counter 35
Cn1nc(C(C)(C)C)cc1C(=O)N1CCCC(c2cc(C(=O)Nc3ccccc3Cl)no2)C1 (stereo unspecified)	none (no result: UGM FP inh, RecA splice inh, Rv3671c protease, Mtb bLac sens)
CC(=O)Oc1ccccc1C(=O)NC(C)CCc1ccccc1 (stereo unspecified)	none
NC(=S)N/N=C/c1ccc(C(F)(F)F)cc1	none
COc1ccc(C(=O)C(C)Sc2nnc(C3CC3)n2C2CC2)cc1 (stereo unspecified)	none (no result: RecA splice inh)
CC[C@H](C)[C@H](NC(=O)c1ccccc1)C(=O)NC(CC(=O)O)c1ccc(F)cc1 (stereo partly specified)	none
O=C(/C=C/NCc1cccnc1)c1ccc(-c2ccccc2)cc1	GDH-TPI counter 36
COc1cccc(CNC(=O)C2CCCN(S(=O)(=O)c3c(C)noc3/C=C/N(C)C)C2)c1 (stereo unspecified)	GDH-TPI counter 33.8
COc1cccc(C(=O)c2ccncc2C(=O)O)c1OC	none (no result: UGM FP inh, RecA splice inh, Rv3671c protease, Mtb bLac sens)
COc1ccc(OC)c(C=NNC(=O)c2ccccc2NS(=O)(=O)c2cccs2)c1	GDH-TPI counter 31 (no result: RecA splice inh)
CCn1c(CN2CCOCC2)nnc1SCC(=O)Nc1cccc(C)c1	none
O=C(Nc1nnc(-c2ccncc2)o1)c1cccc(N2C(=O)CCC2=O)c1	GDH-TPI counter 37.8
CCn1c(=O)c(=O)[nH]c2cc(C(=O)NC3CCCc4ccccc43)ccc21 (stereo unspecified)	GDH-TPI counter 30.6 (no result: RecA splice inh)
C=C(C)COc1ccc(-c2nc(N)ncc2-c2ccc(Cl)cc2)c(O)c1	none
CCOc1cc(S(=O)(=O)NCCc2cccc(C)c2)c(OCC)cc1-n1cnnn1	Mtb FBA inh 40 (no result: RecA splice inh)
CCOC(=O)c1c(C)[nH]c(C(=O)N/N=C/c2ccc(OC)c(OC)c2)c1C	GDH-TPI counter 43
COc1ccccc1/C=N/Nc1cc(N(C)C)nc(N(C)C)n1	RecA splice inh 44.3
CCOC(=O)N1CCC(Nc2c(-c3ccc(C)c(C)c3)c(=O)c2=O)CC1	GDH-TPI counter 33
O=C(Nc1ccc(-c2nc3cccnc3s2)cc1)C1CCCO1 (stereo unspecified)	GDH-TPI counter 33.2, Mtb FBA inh active
